Screening data from PubChem BioAssay.
Hits are enriched below; roughly 1.5% of the tested compounds scored in any of these assays.
FBPA coupling cs – qHTS Assay for Inhibitors of Fructose-1,6-bisphosphate Aldolase from Giardia Lamblia: Coupling assay counterscreen | coupling enzyme system counterscreen, AmpLite Red fluorescence | activity change, negative = inhibition, % at 58.2 µM, hits read low | hit rate 0.67% among 290,000 | AID 2472, 2010; in the data active = activity change below about -30%
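First, compound is pin-transferred into glyceraldehyde-3-phosphate coupling-enzyme reagent at 57.5 uM final and held 10 min at RT. Next, substrate, coupling system and AmpLite Red are added. After 20 min RT, fluorescence (525/598 nm) is read.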
GALK inhibitor – qHTS Assay for Inhibitors of Human Galactokinase (GALK); Purified GALK, Kinase-Glo residual ATP luminescence; Potency, µM (titrated, usually from 57.5 µM), for the others: top-dose activity change, negative = inhibition, hits mostly inhibitors; hit rate 0.007% among 270,000; AID 1868, 2009; also: potency is read from the fitted curve at half-maximal effect
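ATP-depletion format; final 35 uM ATP, 100 uM D-galactose, 5 nM enzyme; pH 8.0 HEPES/Mg2+ buffer; 60 min RT; luminescence read 10 min after detection reagent.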
PI4K2A inh – qHTS for small molecular inhibitors of PI4K2A. Phosphatidylinositol 4-kinase type 2-alpha (Homo sapiens), Q9BTU6. purified PI4K2A, ADP-Glo luminescence, 1 h; hits give low values. activity change, negative = inhibition, % at 76.9 µM. hit rate 0.13% among 420,000. AID 1346378, 2018; in the data active = activity change below about -50%; inconclusive = mostly about -30% to -49%;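 also: -100% = wells without enzyme as full effect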
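Compounds are screened against recombinant PI4K2A using PI as substrate and ATP, the latter dispensed at 300 microM. Reactions run one hour at ambient temperature before ADP-Glo detection; full inhibition defined by wells lacking enzyme.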
Giardia killer – Small Molecules that selectively kill Giardia lamblia: qHTS | Giardia lamblia trophozoite viability | activity change, % at 7.66 µM, hits read low | hit rate 0.15% among 340,000; in the data active = activity change below about -80%; inconclusive = between about -30% and that limit;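 also: parasites exposed to compound for two days anaerobically before the ATP read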
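Killing of trophozoites was scored by loss of ATP luminescence after a 48 hrs anaerobic exposure to compounds at 37 deg C, using 100 cells per well.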
TrxR1 inh – qHTS Assay for Inhibitors of Mammalian Selenoprotein Thioredoxin Reductase 1 (TrxR1): qHTS; Thioredoxin reductase 1, cytoplasmic (Rattus norvegicus), O89049; recombinant rTrxR1, NADPH fluorescence consumption, selenite substrate; Potency, µM (titrated, usually from 114 µM), for inactives: top-dose activity change, negative = inhibition, actives largely listed as inhibitors; hit rate 1% among 390,000; also: potency is read from the fitted curve at half-maximal effect; nearly all actives have a fitted effect of over 65% in size
Target sequence (O89049 whole entry, looked up): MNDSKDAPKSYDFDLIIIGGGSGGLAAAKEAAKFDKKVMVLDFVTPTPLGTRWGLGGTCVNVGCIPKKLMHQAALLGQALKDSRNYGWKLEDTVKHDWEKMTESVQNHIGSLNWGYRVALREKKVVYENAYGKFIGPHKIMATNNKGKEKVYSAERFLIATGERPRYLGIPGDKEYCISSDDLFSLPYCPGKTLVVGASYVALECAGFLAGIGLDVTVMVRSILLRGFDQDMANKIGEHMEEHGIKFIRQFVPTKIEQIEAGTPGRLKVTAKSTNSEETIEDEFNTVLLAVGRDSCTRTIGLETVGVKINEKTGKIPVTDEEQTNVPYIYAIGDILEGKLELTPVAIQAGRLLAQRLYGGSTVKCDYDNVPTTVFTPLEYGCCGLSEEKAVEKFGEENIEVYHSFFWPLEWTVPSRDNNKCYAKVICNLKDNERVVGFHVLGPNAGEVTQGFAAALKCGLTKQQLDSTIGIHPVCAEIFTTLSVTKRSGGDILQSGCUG
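Rat TrxR1 (90 nM in the dispensed reagent) was pre-reduced with 400 uM NADPH for 5 min at room temperature, then incubated with compound for 15 min. After 400 uM selenite was added, NADPH fluorescence (Ex 340/Em 450 nm) was followed for 8 min.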
TrxR1 substrate – qHTS Assay for Substrates of Mammalian Selenoprotein Thioredoxin Reductase 1 (TrxR1): qHTS. hit rate 0.01% among 390,000. purified TrxR1 substrate turnover, NADPH consumption readout. AID 588456, 2011. Potency, µM (top dose mostly 114 µM), without a hit: top-dose activity change, negative = substrate turnover. Thioredoxin reductase 1, cytoplasmic (Rattus norvegicus), O89049; also: potency is read from the fitted curve at half-maximal effect; nearly all actives have a fitted effect of over 50% in size
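Rat TrxR1, dispensed at 90 nM, was prereduced with 400 uM NADPH (final) for 5 min at ~22 deg C, then incubated with compound 15 min before 400 uM selenite. A first-read NADPH fluorescence drop versus no-compound background flagged substrates.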
* hit, by the source's call; ? = inconclusive; nt = no result shown; [ ] = remark or other dose. Unless noted, calls follow the shape of the dose curve; as a rule, active = well fitted curve in the direction sought with a large enough effect; inconclusive = small, poorly fitted or top-dose-only effect, or another doubt; inactive = no such curve, though single readings can be large; an effect the other way counts as inactive or inconclusive. Unless noted, % is scaled to controls: 0 for no effect and ±100 for the full control effect.

SMILES | FBPA coupling cs | GALK inhibitor | PI4K2A inh | Giardia killer | TrxR1 inh | TrxR1 substrate
COc1cc(/C=N/NC(=O)c2cc(-c3ccco3)nc3ccccc23)cc(OC)c1O | 2 | nt | -21 | 28 | 13µM* | 0%[57.1 µM]
O=C(c1ccccc1)C1CN(Cc2ccccc2)CCC1(O)c1ccccc1 (centres undefined) | 1 | 10% | 8 | 23 | 7.1µM* | 9%
CCC(C)C1=CC(=Nc2c(C)n(C)n(-c3ccccc3)c2=O)C=C(C(C)CC)C1=O (centres undefined) | -27 | 2% | 2 | 11 | 6%[57.1 µM] | 1%[57.1 µM]
CCn1nc([N+](=O)[O-])c(C(C#N)c2nc3cc(C(F)(F)F)ccc3s2)c(Cl)c1=O (centres undefined) | -2 | -10% | -25 | -14 | 32µM* | -9%
CC(c1ccccc1)c1nnc(NC(=O)Nc2ccccc2F)s1 (centres undefined) | -1 | 2% | -50* | ? | 20% | -2%
C/C(=N\NC(=O)c1nnn(-c2nonc2N)c1-c1cccs1)c1ccncc1 | nt | -5% | 0 | -14 | 35µM* | 2%
CCN1/C(=C/c2cc[n+](C)cc2)C=Cc2cc(C)ccc21 | -50* | 2% | -13 | 4 | -28% | -8%
CN(C)CCOC1=Cc2ccccc2Sc2ccc(Cl)cc21 | nt | nt | -1 | nt | nt | nt
COc1ccc(OCc2cccc(C(=O)O)c2)cc1 | 13 | 4% | ? | -14 | 7% | -1%
Cc1nc([N+](=O)[O-])c(Sc2nc3ccccc3[nH]2)n1Cc1ccccc1 | 1 | 0% | 5 | 10 | 3.5µM* | -2%
COc1ccc(C(=O)/C=C/C(=O)N(CC(=O)NCCC(C)C)Cc2cccs2)c(O)c1 | 0 | -1% | 1 | -14 | 2.8µM* | -5%
CCC[C@H]1[C@@H](N(C)Cc2cccs2)CC[C@@]23CCCN2C(=O)CCC[C@@H]13 | nt | nt | -2 | nt | nt | nt
COc1ccc2c(c1)C/C(=C\c1ccc(N(C)C)cc1)C2=O | nt | nt | nt | nt | 0% | -15%
C=C1C=C(C(F)F)n2ncc(C(=O)N3CCN(c4ccccc4)CC3)c2N1 | nt | nt | nt | nt | -2% | 0%
O=c1oc2ccccc2c(Nc2cc3ccccc3cc2O)c1[N+](=O)[O-] | -56* | -2% | -5 | -9 | -10%[57.1 µM] | -7%[57.1 µM]
O=C(Cc1ccc(Cl)cc1)NN1C(=O)c2ccccc2C1=O | -2 | -1% | 3 | 4 | 19% | 5%
Cc1ccc(/C=C2\SC(=S)N(C3CCS(=O)(=O)C3)C2=O)o1 (centres undefined) | -18 | 0% | -8 | 6 | 16µM* | -18%
CCCCCNC(=O)C1CCC(Cn2c(=O)c3sccc3n(CC)c2=O)CC1 (centres undefined) | nt | nt | -1 | nt | 8%[57.1 µM] | 5%[57.1 µM]
COc1ccc(NC(=S)Nc2ccc3nsnc3c2)cc1 | -41* | nt | ? | 5 | ? | -11%
COc1ccc(CNc2ccc3cn[nH]c3c2)c(OC)c1OC | -47* | 4% | -8 | -2 | ? | 16%
Cn1c(NCc2ccccc2F)nc2ccccc21 | nt | nt | -9 | nt | -8% | -3%
O=C(CCl)N1CCN(S(=O)(=O)c2ccc3ccccc3c2)CC1 | 0 | -2% | 13 | -16 | 8.9µM* | 10%
C1=Cc2ccccc2/C1=C\c1cc2c3c(c1)CCCN3CCC2 | nt | nt | nt | nt | ? | 8%
CCOc1ccccc1NC(=O)C(C)Sc1nc(-c2ccccc2)c(C#N)c(=O)[nH]1 (centres undefined) | nt | nt | -4 | nt | 16% | -2%
COc1ccc(NC(=O)CSc2ccc(-c3ccco3)nn2)cc1 | nt | 4% | -7 | 1 | 50µM* | -9%
SMILES | FBPA coupling cs | GALK inhibitor | PI4K2A inh | Giardia killer | TrxR1 inh | TrxR1 substrate
CC1CCN(S(=O)(=O)c2cc(C(=O)NCCc3ccccc3)n(C)c2)CC1 | nt | nt | -13 | nt | 1%[57.1 µM] | 2%[57.1 µM]
O=C1CC(Sc2nnc(-c3ccccc3)o2)C(=O)N1c1ccccc1 (centres undefined) | 0 | 1% | 0 | -5 | 7.1µM* | -1%
O=[N+]([O-])c1cc(Cl)c2cccnc2c1O | -8 | -1% | -17 | -11 | -6%[57.1 µM] | -9%[57.1 µM]
O=C(C[n+]1cc(Br)cc(Br)c1)c1ccc2c(c1)CCCC2 | nt | nt | nt | nt | -21% | 3%[0.0914 µM]
O=C(C[n+]1cccc(Cl)c1)c1ccc(O)c(O)c1 | nt | nt | nt | nt | -7% | -10%
Cc1ccccc1Oc1cc(-n2ncc(Cl)c(Cl)c2=O)ncn1 | 2 | -6% | -6 | -17 | 0.79µM* | 3%
C=C1c2ccccc2O[C@H](C(=O)OCC)C1OC (mixture of isomers) | -2 | nt | nt | nt | nt | nt
CCN1CCN(C(c2ccc(C(F)(F)F)cc2)c2ccc3cccnc3c2O)CC1 (centres undefined) | 1 | -1% | 15 | -5 | 3.5µM* | 6%[57.1 µM]
CCOC(=O)c1cnc(-c2cccc(OC)c2)[nH]c1=O | -33* | 1% | -2 | -15 | -3% | -6%
COC(=O)C1=C(C(=O)OC)[C@@H]2N(C)c3ccccc3[C@@]23C[C@@H](C(=O)OC)N(S(=O)(=O)c2ccc(C)cc2)C3=N1 | 0 | nt | nt | nt | nt | nt
CCCc1cc(=O)oc2cc(C)cc(OCC(=O)NC(Cc3c[nH]c4ccc(O)cc34)C(=O)O)c12 (centres undefined) | 1 | nt | -18 | -2 | -7% | 23%
C/C(=N\NS(=O)(=O)c1ccc(Cl)c([N+](=O)[O-])c1)c1ccc(C)o1 | 0 | 1% | -2 | 7 | 40µM* | -8%
COc1ccc(NC(=O)CN2c3cccc4cccc(c34)S2(=O)=O)cc1 | -31* | -2% | 6 | -5 | 17%[11.4 µM] | 11%[57.1 µM]
COc1ccc(C=C(C(C)=O)C(C)=O)cc1OC | 1 | 1% | -6 | -17 | 45µM* | -17%
CCc1nnc(NC(=O)c2ccc(-c3ccc(Cl)cc3)o2)s1 | 4 | 0% | -6 | -28 | 5%[57.1 µM] | 44%
N=c1c2c(ccn1CCCc1ccccc1)Oc1ccc3ccccc3c1C2c1ccccc1 (centres undefined) | nt | nt | -1 | nt | nt | nt
O=C1C2C3C=CC(CNS(=O)(=O)c4ccccc4[N+](=O)[O-])(O3)C2C(=O)N1c1ccccc1 (centres undefined) | 2 | -2% | 5 | -19 | 18µM* | 15%[57.1 µM]
S=C(Nc1ccc(Cl)cc1)Nc1cccc2cnccc12 | -48* | nt | -5 | 12 | -51% | -8%
CN1C(=O)/C(=N\OC(=O)c2ccccc2Cl)c2ccccc21 | -2 | -1% | 7 | -14 | 10µM* | 5%
Nc1ccc2oc(CCc3ccccc3)nc2c1 | -35* | 0% | ? | -5 | -15% | 2%
Cc1ccccc1-c1nc(CS(=O)(=O)CC(=O)NCCCN2CCCC2=O)c(C)o1 | 0 | -1% | -2 | 1 | 25µM* | 9%[57.1 µM]
